# Tests used:
# Experiment in all cases: DAPPL (digital affinity profiling via proximity ligation, sequencing); 10 mM Tris-HCl pH 7.5, 50 mM NaCl, 1 mM DTT, 4% glycerol, room temperature, 30 min; GST-TFs on glutathione beads, 16-mer random dsDNA library, 0.1% formaldehyde crosslink after washing; high values mean tight binding
# FLI1 = target: T1, FLI1 (Homo sapiens, UniProt Q01543 1-452); details: protein: recombinant; tags: N-terminal GST; dsDNA, one strand shown
# T1 sequence: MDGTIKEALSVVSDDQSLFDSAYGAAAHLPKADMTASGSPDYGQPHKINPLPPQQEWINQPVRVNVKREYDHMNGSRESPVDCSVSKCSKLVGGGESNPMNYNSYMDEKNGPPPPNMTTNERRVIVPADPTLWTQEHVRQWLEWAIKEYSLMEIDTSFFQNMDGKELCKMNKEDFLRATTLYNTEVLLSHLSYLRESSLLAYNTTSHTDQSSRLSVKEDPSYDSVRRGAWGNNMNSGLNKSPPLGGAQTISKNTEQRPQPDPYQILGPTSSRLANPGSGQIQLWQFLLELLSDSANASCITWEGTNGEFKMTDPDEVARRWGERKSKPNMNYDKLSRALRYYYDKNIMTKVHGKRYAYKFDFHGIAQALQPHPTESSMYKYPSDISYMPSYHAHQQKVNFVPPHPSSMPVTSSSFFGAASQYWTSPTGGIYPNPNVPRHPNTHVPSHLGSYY
# Procedure, shortened: (§1)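 Yeast served to express human transcription factors as GST fusions, which were then captured on glutathione beads and labelled with DNA barcodes. Pooled with a tag-only sample, they were incubated with 200 nmole of a 16-mer random double-stranded DNA library for 30 min at room temperature in Tris/NaCl/DTT/glycerol buffer, washed, crosslinked with 0.1% formaldehyde, ligated by proximity, amplified by PCR and sequenced. Dividing each hexamer's read frequency for a factor by its frequency for the tag-only sample gives the binding signal.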
# ELK1 = target: T2, ELK1 (Homo sapiens, UniProt P19419 1-428); details: protein: recombinant; tags: N-terminal GST; dsDNA, one strand shown
# T2 sequence: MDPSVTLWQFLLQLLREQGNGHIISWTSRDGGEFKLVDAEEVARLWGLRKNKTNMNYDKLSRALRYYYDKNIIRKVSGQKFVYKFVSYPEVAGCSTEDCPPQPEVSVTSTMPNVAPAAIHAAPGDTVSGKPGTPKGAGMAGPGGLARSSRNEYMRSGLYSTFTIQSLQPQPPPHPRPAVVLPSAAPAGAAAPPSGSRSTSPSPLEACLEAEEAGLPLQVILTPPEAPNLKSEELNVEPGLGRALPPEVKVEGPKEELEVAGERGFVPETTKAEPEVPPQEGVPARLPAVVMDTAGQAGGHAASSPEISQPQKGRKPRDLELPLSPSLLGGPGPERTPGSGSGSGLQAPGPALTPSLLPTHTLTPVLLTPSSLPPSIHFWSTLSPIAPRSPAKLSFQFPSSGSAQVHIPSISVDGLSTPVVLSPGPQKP
# Procedure, shortened: as §1
# GABPA = target: T3, GABPA (Homo sapiens, UniProt Q06546 1-454); details: protein: recombinant; tags: N-terminal GST; dsDNA, one strand shown
# T3 sequence: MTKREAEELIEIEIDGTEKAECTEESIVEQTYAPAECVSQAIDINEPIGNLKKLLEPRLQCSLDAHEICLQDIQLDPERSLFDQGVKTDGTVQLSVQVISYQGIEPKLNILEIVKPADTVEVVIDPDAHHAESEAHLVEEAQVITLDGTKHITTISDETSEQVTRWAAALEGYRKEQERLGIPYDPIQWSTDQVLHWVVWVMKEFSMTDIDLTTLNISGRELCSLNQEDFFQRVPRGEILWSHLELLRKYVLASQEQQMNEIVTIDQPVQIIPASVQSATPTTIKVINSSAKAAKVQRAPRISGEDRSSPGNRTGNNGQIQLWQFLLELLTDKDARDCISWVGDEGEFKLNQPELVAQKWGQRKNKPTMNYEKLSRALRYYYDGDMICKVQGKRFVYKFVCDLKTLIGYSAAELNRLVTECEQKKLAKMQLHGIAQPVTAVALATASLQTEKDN
# Procedure, shortened: as §1
# ERG = target: T4, ERG (Homo sapiens, UniProt P11308 1-479); details: protein: recombinant; tags: N-terminal GST; dsDNA, one strand shown
# T4 sequence: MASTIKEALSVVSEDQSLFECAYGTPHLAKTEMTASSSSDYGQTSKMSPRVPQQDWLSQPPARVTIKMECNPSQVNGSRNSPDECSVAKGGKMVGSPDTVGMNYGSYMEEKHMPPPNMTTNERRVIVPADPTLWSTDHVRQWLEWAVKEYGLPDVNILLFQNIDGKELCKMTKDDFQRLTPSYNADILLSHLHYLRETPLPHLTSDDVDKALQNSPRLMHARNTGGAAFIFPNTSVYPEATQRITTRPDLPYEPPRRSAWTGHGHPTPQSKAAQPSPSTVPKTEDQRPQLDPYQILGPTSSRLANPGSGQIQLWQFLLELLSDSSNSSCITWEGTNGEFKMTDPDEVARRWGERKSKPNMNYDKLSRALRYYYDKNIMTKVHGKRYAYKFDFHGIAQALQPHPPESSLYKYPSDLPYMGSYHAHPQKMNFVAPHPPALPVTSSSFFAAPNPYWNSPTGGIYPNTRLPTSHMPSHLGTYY
# Procedure, shortened: as §1
# ELF1 = ELF1 (Homo sapiens, UniProt P32519 1-619); details: protein: recombinant; tags: N-terminal GST; dsDNA, one strand shown
# Chain of ELF1 (P32519 whole entry): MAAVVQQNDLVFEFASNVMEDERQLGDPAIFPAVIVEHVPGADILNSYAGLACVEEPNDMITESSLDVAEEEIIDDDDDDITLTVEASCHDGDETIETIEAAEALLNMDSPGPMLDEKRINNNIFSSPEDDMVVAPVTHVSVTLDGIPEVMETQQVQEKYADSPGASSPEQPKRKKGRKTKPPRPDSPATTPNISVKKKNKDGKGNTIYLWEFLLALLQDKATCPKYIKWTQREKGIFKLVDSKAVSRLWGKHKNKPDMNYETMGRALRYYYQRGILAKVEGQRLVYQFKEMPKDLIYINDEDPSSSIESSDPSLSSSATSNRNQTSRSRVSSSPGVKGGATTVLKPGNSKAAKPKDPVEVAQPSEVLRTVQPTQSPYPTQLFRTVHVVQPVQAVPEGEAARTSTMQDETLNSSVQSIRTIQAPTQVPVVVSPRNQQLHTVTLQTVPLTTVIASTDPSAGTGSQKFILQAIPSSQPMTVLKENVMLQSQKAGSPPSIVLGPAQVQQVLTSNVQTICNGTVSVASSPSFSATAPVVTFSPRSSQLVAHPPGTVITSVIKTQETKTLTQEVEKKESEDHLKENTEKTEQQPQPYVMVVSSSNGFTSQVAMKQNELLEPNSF
# Procedure, shortened: as §1
# EHF = target: T5, EHF (Homo sapiens, UniProt Q9NZC4 1-300); details: protein: recombinant; tags: N-terminal GST; dsDNA, one strand shown
# T5 sequence: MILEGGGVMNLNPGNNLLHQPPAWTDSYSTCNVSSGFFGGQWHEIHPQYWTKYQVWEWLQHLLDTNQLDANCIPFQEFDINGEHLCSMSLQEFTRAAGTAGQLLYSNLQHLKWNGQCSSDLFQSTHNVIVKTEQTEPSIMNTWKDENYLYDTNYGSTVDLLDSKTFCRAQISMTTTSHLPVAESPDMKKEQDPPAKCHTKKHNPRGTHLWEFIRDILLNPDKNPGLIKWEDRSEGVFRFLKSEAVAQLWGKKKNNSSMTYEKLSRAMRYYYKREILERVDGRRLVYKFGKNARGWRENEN
# Procedure, shortened: as §1
# SPI1 = SPI1 (Homo sapiens, UniProt P17947 1-270); details: protein: recombinant; tags: N-terminal GST; dsDNA, one strand shown
# Procedure, shortened: as §1
# SPIB = SPIB (Homo sapiens, UniProt Q01892 1-262); details: protein: recombinant; tags: N-terminal GST; dsDNA, one strand shown
# Chain of SPIB (Q01892 whole entry): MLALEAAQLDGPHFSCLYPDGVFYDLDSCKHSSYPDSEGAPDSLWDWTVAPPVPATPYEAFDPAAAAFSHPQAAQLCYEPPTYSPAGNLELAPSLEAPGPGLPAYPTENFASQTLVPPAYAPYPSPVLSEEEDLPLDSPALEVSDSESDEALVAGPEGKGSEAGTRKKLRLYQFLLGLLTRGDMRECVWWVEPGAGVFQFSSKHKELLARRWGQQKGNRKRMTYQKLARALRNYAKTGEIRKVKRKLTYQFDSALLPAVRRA
# Procedure, shortened: as §1
# ELK3 = target: T6, ELK3 (Homo sapiens, UniProt P41970 1-407); details: protein: recombinant; tags: N-terminal GST; dsDNA, one strand shown
# T6 sequence: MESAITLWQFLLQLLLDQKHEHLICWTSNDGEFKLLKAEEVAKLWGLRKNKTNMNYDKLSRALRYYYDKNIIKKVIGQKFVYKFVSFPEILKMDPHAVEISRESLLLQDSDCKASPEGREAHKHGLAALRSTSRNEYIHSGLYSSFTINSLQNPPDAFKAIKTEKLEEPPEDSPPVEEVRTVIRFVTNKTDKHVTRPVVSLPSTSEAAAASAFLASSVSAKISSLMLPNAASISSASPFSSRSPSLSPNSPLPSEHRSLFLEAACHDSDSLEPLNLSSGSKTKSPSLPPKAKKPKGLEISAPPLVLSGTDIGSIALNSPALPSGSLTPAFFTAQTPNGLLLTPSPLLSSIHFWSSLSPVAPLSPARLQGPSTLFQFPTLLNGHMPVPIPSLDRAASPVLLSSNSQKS
# Procedure, shortened: as §1
# FEV = target: T7, FEV (Homo sapiens, UniProt Q99581 1-238); details: protein: recombinant; tags: N-terminal GST; dsDNA, one strand shown
# T7 sequence: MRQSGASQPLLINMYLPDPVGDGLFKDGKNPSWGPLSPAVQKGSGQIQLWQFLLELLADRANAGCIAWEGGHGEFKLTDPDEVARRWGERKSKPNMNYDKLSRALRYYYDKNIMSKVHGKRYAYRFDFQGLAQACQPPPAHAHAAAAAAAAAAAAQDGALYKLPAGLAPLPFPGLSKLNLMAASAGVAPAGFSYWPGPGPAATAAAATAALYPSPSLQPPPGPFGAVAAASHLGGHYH
# Procedure, shortened: as §1
# ETV5 = ETV5 (Homo sapiens, UniProt P41161 1-510); details: protein: recombinant; tags: N-terminal GST; dsDNA, one strand shown
# Chain of ETV5 (P41161 whole entry): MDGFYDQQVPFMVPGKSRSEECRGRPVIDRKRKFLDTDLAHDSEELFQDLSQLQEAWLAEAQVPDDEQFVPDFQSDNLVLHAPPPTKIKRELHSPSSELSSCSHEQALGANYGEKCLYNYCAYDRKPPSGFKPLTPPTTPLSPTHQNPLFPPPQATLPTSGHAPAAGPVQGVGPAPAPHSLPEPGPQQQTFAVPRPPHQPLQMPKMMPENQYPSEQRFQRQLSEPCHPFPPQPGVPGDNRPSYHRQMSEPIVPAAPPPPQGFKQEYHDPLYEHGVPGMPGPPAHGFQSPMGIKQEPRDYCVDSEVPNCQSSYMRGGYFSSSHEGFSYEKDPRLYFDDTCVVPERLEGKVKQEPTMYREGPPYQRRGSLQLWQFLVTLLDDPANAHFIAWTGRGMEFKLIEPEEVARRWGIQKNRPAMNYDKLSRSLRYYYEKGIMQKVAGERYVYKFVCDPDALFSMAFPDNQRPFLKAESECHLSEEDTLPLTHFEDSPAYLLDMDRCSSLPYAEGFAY
# Procedure, shortened: as §1
# HSF1 = HSF1 (Homo sapiens, UniProt Q00613 1-529); details: protein: recombinant; tags: N-terminal GST; chain copies: 3; dsDNA, one strand shown
# Chain of HSF1 (Q00613 whole entry): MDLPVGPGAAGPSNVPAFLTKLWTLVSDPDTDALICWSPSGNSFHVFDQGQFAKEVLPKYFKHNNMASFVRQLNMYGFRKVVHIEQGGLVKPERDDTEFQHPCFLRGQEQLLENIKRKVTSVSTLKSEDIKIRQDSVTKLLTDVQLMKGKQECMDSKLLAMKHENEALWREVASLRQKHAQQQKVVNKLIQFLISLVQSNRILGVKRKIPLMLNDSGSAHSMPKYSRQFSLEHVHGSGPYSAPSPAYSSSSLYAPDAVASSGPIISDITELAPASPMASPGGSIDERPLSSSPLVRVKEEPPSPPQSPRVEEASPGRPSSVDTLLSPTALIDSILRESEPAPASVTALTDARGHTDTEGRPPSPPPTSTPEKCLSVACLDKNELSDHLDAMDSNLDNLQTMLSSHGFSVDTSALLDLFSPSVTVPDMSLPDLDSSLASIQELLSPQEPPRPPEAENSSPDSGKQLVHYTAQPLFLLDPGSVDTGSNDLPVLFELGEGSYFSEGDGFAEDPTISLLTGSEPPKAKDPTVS
# Procedure, shortened: as §1
# SPIC = target: T8, SPIC (Homo sapiens, UniProt Q8N5J4 1-248); details: protein: recombinant; tags: N-terminal GST; dsDNA, one strand shown
# T8 sequence: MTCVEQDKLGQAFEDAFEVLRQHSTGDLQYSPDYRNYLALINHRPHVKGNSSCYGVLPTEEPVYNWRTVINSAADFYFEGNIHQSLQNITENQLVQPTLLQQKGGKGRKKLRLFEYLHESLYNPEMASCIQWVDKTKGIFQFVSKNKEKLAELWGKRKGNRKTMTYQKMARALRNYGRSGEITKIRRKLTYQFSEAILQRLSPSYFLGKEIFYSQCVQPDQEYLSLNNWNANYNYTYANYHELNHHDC
# Procedure, shortened: as §1
# ELF4 = ELF4 (Homo sapiens, UniProt Q99607 1-663); details: protein: recombinant; tags: N-terminal GST; dsDNA, one strand shown
# Chain of ELF4 (Q99607 whole entry): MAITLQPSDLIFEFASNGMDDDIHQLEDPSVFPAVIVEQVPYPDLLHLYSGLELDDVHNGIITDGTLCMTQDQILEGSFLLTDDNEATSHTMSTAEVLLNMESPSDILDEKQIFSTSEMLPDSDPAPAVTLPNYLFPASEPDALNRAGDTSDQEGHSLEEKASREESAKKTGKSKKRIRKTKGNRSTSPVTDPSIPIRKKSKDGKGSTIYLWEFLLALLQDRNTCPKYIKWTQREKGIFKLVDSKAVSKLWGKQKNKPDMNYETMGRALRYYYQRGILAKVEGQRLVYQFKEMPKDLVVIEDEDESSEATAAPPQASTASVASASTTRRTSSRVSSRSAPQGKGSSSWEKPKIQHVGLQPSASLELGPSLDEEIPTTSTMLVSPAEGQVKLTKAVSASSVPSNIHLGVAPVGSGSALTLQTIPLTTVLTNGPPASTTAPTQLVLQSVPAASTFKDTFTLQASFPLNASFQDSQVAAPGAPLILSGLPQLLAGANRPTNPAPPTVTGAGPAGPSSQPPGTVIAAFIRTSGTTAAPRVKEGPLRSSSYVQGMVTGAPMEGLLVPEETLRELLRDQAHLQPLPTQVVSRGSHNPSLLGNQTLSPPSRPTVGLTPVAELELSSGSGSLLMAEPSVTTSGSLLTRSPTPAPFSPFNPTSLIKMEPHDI
# Procedure, shortened: as §1
# ELK4 = target: T9, ELK4 (Homo sapiens, UniProt P28324-2 1-405); details: protein: recombinant; tags: N-terminal GST; dsDNA, one strand shown
# T9 sequence: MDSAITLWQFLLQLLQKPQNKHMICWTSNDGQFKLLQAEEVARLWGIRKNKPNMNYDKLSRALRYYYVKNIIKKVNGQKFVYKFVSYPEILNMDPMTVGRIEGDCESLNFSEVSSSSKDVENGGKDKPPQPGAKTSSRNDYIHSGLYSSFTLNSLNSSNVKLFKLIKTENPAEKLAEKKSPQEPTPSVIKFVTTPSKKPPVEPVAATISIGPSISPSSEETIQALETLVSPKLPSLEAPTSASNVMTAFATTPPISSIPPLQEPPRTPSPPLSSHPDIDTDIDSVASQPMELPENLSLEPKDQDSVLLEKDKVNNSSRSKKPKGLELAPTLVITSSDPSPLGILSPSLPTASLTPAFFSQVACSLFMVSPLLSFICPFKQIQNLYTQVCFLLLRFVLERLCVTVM
# Procedure, shortened: as §1
# ETV2 = target: T10, ETV2 (Homo sapiens, UniProt O00321 1-342); details: protein: recombinant; tags: N-terminal GST; dsDNA, one strand shown
# T10 sequence: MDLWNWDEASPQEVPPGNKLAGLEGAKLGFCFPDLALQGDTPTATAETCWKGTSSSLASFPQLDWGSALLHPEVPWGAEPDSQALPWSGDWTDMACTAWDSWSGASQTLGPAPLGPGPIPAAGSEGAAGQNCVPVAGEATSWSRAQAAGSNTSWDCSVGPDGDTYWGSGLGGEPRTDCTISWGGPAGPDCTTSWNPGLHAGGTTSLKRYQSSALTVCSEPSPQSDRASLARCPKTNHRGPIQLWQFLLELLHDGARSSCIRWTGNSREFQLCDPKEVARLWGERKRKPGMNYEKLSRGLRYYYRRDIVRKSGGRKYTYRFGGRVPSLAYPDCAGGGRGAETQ
# Procedure, shortened: as §1
# ELF3 = target: T11, ELF3 (Homo sapiens, UniProt P78545 1-371); details: protein: recombinant; tags: N-terminal GST; dsDNA, one strand shown
# T11 sequence: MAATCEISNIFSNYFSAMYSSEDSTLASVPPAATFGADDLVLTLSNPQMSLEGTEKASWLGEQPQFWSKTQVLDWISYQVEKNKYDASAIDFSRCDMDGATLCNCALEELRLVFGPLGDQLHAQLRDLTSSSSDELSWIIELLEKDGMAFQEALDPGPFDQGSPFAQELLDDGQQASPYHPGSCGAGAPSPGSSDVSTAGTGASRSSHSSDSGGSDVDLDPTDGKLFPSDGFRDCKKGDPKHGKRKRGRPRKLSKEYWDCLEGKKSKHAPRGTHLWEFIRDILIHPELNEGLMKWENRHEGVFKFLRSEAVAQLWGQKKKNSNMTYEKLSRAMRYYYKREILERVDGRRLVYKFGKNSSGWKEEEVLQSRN
# Procedure, shortened: as §1
# CRX = CRX (Homo sapiens, UniProt O43186 1-299); details: protein: recombinant; tags: N-terminal GST; dsDNA, one strand shown
# Chain of CRX (O43186 whole entry): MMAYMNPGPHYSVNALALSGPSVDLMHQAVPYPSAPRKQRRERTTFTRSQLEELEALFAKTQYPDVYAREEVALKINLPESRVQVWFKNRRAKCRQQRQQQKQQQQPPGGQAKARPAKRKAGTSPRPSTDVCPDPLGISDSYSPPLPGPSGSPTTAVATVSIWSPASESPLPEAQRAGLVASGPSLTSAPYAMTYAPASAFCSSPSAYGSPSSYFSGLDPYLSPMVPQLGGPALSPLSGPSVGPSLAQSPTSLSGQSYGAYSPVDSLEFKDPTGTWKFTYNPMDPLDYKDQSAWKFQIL
# Procedure, shortened: as §1
# ETV1 = ETV1 (Homo sapiens, UniProt P50549 1-477); details: protein: recombinant; tags: N-terminal GST; dsDNA, one strand shown
# Chain of ETV1 (P50549 whole entry): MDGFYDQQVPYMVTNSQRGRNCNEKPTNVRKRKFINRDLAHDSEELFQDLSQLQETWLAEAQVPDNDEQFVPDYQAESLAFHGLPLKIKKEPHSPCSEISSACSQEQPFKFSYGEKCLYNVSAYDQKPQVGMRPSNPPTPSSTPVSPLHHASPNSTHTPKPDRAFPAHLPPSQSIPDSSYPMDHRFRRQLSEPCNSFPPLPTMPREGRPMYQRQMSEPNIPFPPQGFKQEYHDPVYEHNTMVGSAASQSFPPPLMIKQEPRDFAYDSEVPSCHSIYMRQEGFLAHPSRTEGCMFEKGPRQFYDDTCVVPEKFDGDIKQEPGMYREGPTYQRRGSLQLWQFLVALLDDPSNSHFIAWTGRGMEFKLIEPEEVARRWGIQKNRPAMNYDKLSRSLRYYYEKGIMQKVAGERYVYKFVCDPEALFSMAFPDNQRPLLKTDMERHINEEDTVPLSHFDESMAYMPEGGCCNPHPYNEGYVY
# Procedure, shortened: as §1
sequence,measurement,setting,value
TCCGAA,binding signal,FLI1,"1.35 fold enrichment (6-mer frequency, TF over GST control)"
same,binding signal,ELK1,"1.28 fold enrichment (6-mer frequency, TF over GST control)"
same,binding signal,GABPA,"1.37 fold enrichment (6-mer frequency, TF over GST control)"
same,binding signal,ERG,"1.3 fold enrichment (6-mer frequency, TF over GST control)"
same,binding signal,ELF1,"1.23 fold enrichment (6-mer frequency, TF over GST control)"
same,binding signal,EHF,"1.41 fold enrichment (6-mer frequency, TF over GST control)"
same,binding signal,SPI1,"1.25 fold enrichment (6-mer frequency, TF over GST control)"
same,binding signal,SPIB,"1.44 fold enrichment (6-mer frequency, TF over GST control)"
same,binding signal,ELK3,"1.18 fold enrichment (6-mer frequency, TF over GST control)"
same,binding signal,FEV,"1.24 fold enrichment (6-mer frequency, TF over GST control)"
same,binding signal,ETV5,"1.31 fold enrichment (6-mer frequency, TF over GST control)"
same,binding signal,HSF1,"1.48 fold enrichment (6-mer frequency, TF over GST control)"
same,binding signal,SPIC,"1.43 fold enrichment (6-mer frequency, TF over GST control)"
same,binding signal,ELF4,"1.21 fold enrichment (6-mer frequency, TF over GST control)"
same,binding signal,ELK4,"1.23 fold enrichment (6-mer frequency, TF over GST control)"
same,binding signal,ETV2,"1.46 fold enrichment (6-mer frequency, TF over GST control)"
same,binding signal,ELF3,"1.1 fold enrichment (6-mer frequency, TF over GST control)"
same,binding signal,CRX,"1.28 fold enrichment (6-mer frequency, TF over GST control)"
same,binding signal,ETV1,"1.19 fold enrichment (6-mer frequency, TF over GST control)"
